# Activity calls are given as the source filed them.
# Assays:
# [1] = tested on: PRMT1 (protein arginine N-methyltransferase 1); test: small molecules binding arginine methyltransferase PRMT1 – biochemical, small-molecule microarray, 635 nm fluorescence, primary screen (AID 1088); conditions: higher = more signal;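 also: binding of Prmt1 protein to compounds spotted on small-molecule microarray slides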
# [2] = growth effects on S. cerevisiae YJM789 – YJM789 clinical isolate, OD600, 24 h, basal, primary screen (AID 1089); conditions: higher = more signal, called active from +8 up or from −8 down;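 also: growth of clinical yeast isolate S. cerevisiae YJM 789 seeded 1000 cells per well; test concentration not given here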
# [3] = S. pombe growth modifiers, basal conditions – strain 972, OD600, 24 h, no modulator, primary screen (AID 1090);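 also: basal condition with compound alone and no growth modifier present; test concentration not given here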; conditions: S. pombe 972 growth, higher = more signal, called active from +8 up or from −8 down
# [4] = budding yeast growth modifiers under rapamycin – strain BY4716, OD600, 96 h, primary screen (AID 1091); also: test concentration not given here; conditions: S. cerevisiae BY4716 + rapamycin, higher = more signal, called active from +8 up or from −8 down
# [5] = biological target: Torsin-1A-interacting protein 2 (Homo sapiens) (UniProt Q8NFQ8); test: small molecules binding lysate-expressed LULL1 – cell lysate, human LULL1 lysate, 635/667 nm fluorescence, primary screen (AID 1092); conditions: small-molecule microarray, hLULL1 lysate binding, 635 nm fluorescence; higher = more signal;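 also: probe is lysate of COS7 cells overexpressing human LULL1; score merges per-feature 667 nm fluorescence with signal-to-noise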
# Chain of Torsin-1A-interacting protein 2 (Homo sapiens) (Q8NFQ8 whole entry, looked up): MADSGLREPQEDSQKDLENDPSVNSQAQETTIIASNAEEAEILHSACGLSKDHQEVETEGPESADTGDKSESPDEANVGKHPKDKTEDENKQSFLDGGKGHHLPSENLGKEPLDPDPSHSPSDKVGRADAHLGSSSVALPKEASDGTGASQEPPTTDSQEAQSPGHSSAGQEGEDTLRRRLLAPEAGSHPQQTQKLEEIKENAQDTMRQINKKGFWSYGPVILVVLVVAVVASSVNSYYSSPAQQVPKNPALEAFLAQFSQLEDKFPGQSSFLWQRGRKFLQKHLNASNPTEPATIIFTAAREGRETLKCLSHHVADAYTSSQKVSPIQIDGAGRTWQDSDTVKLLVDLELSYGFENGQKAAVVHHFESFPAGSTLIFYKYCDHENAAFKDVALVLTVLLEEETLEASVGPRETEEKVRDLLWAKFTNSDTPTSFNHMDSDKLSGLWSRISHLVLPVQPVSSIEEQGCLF
# [6] = optical density change of DRC41 E. coli – strain DRC41, OD650, 24 h, E. coli filamentation project, primary screen (AID 1093);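 also: MC1000 strain lacking acrAB efflux and sulA so SOS filamentation is blocked; test concentration not given here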; conditions: E. coli DRC41 growth, higher = more signal, called active from +8 up or from −8 down
# [7] = probe aLefty2 binding to arrayed compounds – biochemical, biotinylated probe, 635/667 nm fluorescence, primary screen (AID 1094); conditions: small-molecule microarray, higher = more signal;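 also: score merges spot fluorescence near 667 nm with spot signal-to-noise ratio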
# [8] = tested on: Noggin (protein binding on small-molecule microarray); test: small molecules binding Noggin protein – biochemical, 635/667 nm fluorescence, primary screen (AID 1095); conditions: 635 nm fluorescence, higher = more signal;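 also: score merges 667 nm feature fluorescence with signal to noise over triplicate slides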
# [9] = biological target: Neurogenic locus notch homolog protein 3 (Homo sapiens) (UniProt Q9UM47); test: small molecules binding NOTCH3 protein – biochemical, 635/667 nm fluorescence, primary screen (AID 1096); conditions: small-molecule microarray, 635 nm fluorescence, higher = more signal
# Chain of Neurogenic locus notch homolog protein 3 (Homo sapiens) (Q9UM47 whole entry, looked up): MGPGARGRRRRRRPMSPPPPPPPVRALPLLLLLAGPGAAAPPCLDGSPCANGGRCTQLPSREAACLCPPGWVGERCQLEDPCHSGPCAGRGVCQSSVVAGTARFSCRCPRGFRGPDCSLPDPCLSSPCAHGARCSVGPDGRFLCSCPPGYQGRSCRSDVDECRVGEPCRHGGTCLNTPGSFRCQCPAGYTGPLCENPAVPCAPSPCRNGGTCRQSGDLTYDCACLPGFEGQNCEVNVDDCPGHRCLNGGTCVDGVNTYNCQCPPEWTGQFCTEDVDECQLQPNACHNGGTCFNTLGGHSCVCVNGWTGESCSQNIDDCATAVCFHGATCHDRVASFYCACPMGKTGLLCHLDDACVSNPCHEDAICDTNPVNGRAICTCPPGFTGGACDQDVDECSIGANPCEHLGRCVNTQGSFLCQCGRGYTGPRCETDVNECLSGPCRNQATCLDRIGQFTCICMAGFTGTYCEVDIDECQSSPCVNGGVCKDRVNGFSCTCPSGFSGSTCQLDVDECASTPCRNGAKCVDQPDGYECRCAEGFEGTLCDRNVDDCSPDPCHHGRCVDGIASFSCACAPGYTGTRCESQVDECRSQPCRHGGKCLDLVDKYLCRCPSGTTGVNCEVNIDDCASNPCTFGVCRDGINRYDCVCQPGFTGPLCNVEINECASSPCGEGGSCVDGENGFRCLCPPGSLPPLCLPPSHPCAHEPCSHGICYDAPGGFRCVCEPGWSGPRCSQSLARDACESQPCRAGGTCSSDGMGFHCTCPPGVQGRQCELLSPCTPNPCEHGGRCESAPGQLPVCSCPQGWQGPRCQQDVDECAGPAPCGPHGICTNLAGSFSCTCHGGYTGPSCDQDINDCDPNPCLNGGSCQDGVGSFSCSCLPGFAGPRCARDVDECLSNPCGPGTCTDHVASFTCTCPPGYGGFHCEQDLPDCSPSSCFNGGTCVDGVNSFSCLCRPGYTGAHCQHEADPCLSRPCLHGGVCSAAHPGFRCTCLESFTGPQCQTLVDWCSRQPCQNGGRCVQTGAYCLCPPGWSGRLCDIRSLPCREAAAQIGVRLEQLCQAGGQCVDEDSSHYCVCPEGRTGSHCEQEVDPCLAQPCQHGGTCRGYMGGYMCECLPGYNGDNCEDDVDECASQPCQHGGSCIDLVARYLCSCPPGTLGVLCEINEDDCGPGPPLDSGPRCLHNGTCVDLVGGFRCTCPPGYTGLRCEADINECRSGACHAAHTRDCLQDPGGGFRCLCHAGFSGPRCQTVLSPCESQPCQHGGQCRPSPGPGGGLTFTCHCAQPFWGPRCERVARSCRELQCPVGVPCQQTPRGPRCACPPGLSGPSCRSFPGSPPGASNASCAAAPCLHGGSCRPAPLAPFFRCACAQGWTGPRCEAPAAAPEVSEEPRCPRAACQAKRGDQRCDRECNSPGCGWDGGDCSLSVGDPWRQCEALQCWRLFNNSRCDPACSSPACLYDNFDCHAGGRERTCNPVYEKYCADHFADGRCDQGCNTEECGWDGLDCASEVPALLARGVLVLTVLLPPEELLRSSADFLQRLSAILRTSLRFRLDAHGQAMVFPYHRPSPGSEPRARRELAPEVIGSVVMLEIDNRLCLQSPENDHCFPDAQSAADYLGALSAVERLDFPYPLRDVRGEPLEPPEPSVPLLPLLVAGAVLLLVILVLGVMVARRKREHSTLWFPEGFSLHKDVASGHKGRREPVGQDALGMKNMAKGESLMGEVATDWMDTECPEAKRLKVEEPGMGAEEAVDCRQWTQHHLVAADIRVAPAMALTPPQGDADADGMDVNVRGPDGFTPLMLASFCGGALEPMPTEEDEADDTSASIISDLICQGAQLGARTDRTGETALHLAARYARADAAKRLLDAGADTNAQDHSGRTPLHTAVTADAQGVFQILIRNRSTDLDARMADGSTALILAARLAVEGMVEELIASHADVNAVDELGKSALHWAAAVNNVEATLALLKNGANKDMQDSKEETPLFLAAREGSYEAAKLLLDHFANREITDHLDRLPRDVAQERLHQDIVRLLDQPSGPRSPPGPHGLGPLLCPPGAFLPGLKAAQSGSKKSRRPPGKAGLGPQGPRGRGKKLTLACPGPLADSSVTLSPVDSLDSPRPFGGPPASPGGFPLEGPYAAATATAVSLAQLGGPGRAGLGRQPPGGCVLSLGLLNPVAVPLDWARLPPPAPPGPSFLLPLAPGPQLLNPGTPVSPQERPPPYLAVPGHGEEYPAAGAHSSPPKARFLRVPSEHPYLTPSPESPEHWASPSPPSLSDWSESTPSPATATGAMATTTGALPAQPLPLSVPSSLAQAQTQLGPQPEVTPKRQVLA
# [10] = probe aEGFR binding to arrayed compounds – biochemical, biotinylated probe, 635/667 nm fluorescence, primary screen (AID 1097); conditions: small-molecule microarray, higher = more signal;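 also: probe is a biotinylated anti-EGFR antibody binding compounds printed on slides; score combines fluorescence near 667 nm and signal to noise of each spot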
SMILES,composite z-score [1],z-score [2],z-score [3],z-score [4],composite z-score [5],z-score [6],composite z-score [7],composite z-score [8],composite z-score [9],composite z-score [10]
O=C1C2C=CC(C(O)c3cc(C(F)(F)F)cc(C(F)(F)F)c3)N(n3cnnc3)C2C(=O)N1Cc1ccccc1 (stereo not given),0.369,-0.572 (inactive),0.685 (inactive),-0.384 (inactive),2.5,0.0068 (inactive),-0.191,-0.267,0.679,-0.139
CCOC(=O)C[C@H]1[C@H](OC(=O)c2ccc(-c3ccccc3)cc2)[C@@H](NC(=O)Cc2ccc(OC)cc2)c2cc(OCCCO)ccc2N1C(=O)c1ccccc1,-0.15,0.359 (inactive),0.822 (inactive),0.72 (inactive),0.905,-0.69 (inactive),0.044,0.763,0.238,-0.122
C[N+](C)(C)CCCCNC(=O)[C@H]1C[C@H]2C(=O)N3CCC[C@H]3C(=O)N2[C@H]1c1cccc(OCCO)c1,0.0394,0.573 (inactive),-0.0177 (inactive),-1.09 (inactive),0.889,0.51 (inactive),0.0459,1.52,0.0378,-0.185
C=CCOC(=O)[C@H]1[C@@H]2C(=O)O[C@@H](c3ccccc3)[C@@H](c3ccccc3)N2[C@@H](c2ccc(OCCOC(=O)[C@H]3C[C@H]4C(=O)N[C@@H](CCCC[N+](C)(C)C)C(=O)N4[C@H]3c3ccc(O)cc3)cc2)[C@]12C(=O)Nc1ccc(I)cc12,1.36,0.318 (inactive),-0.503 (inactive),0.467 (inactive),1.14,-0.173 (inactive),0.331,0.733,0.209,0.0304
C=C(C)[C@@H]1CC=C(C(O)C2C=CC3C(=O)N(c4ccccc4)C(=O)C3N2Nc2ccccc2)CC1 (stereo not given in full),1.55,0.0118 (inactive),0.0527 (inactive),0.0587 (inactive),3.32,-0.784 (inactive),0.467,0.302,1.05,0.34
COC(=O)[C@@]1(Cc2ccc(OC)cc2)[C@H]2c3cc(C(=O)N4CCCC4)n(Cc4ccc(O)c(OC)c4)c3C[C@H]2CN1C(=O)c1ccccc1,-0.356,0.972 (inactive),1.19 (inactive),1.18 (inactive),3.39,-0.456 (inactive),0.531,-0.194,0.6,0.805
COCCCNC(=O)[C@@]1(C)c2ccccc2C(=O)N(C(C)C)[C@H]1c1ccc(CO)cc1,1.53,0.564 (inactive),-0.162 (inactive),0.642 (inactive),1.6,-0.636 (inactive),-0.136,0.571,0.473,0.0004
CC1CC/C=C\[C@H]2OC34C=CCN(C(C)(C)C)C(=O)[C@H]3N(C(C)CO)C(=O)[C@@H]4C2C(=O)O1 (stereo not given in full),-0.282,0.214 (inactive),-0.538 (inactive),-0.0168 (inactive),-0.656,-0.434 (inactive),-0.207,0.0449,-0.454,-0.27
CO[C@H]1O[C@H](CO)[C@@H](OC(=O)Nc2ccc(C(F)(F)F)cc2)[C@H](OC(=O)Nc2ccc3c(c2)OCO3)[C@@H]1OC(=O)Nc1ccc2c(c1)OCO2,1.54,2.76 (inactive),0.942 (inactive),10 (active),3.11,2.24 (inactive),-0.0021,0.476,1.08,0.0869
NCCCCCCNC(=O)[C@@H]1C[C@@H]2C(=O)NCC(=O)N2[C@@H]1c1ccc(O)cc1,1.56,0.0703 (inactive),0.467 (inactive),-0.129 (inactive),1.01,1.1 (inactive),-0.0324,1.58,1.07,-0.0409
